The whole screen tested about 2,200 compounds, of which about 530 (24%) were called active. These entries were drawn from the full list. Measured potencies and affinities stand elsewhere. Unmarked numbers belong to inactive results.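 How the source made its calls: active means inhibition above a set limit at one or more concentrations of the dose series; inactive means inhibition under that limit at every dose.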
assay: S. Typhimurium nonspecific reporter signal inhibition – Salmonella Typhimurium, GFP fluorescence, counter-screen for PhoP regulon inhibitor project, dose response (AID 2401); settings: 4 h; series mostly up to 150 µM; inhibition: at the top concentration;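 further: S. typhimurium with Mg-insensitive nmpC-GFP reporter grown at 10 µM Mg2+; drop in reporter fluorescence reflects general culture growth inhibition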

Row | SMILES | inhibition
1 | Clc1ccc(CNc2ccc(CNc3ncn[nH]3)cc2)cc1 | -8.26%
2 | Cc1cc(C(=O)N2CCN(C/C=C/c3ccccc3)CC2)no1 | -11.5%
3 | N#CC1(C#N)COC23CCCCC2C1(C#N)C(=N)O3 (configuration not stated) | 16.8%
4 | CCCc1nn(C)c2c1C(c1cccnc1)C(C#N)=C(N)O2 (configuration not stated) | -14.1%
5 | CCSc1nnc(NC(=O)Cc2cccc(OC)c2)s1 | -15.3%
6 | O=C(COC(=O)c1n[nH]c2ccccc12)NC(=O)NC12CC3CC(CC(C3)C1)C2 | 24.8%
7 | C#CCOc1c(Cl)cc(/C=N/O)cc1OC | -31.2%
8 | Cc1ccc(N(CC(=O)N/N=C/c2ccco2)S(=O)(=O)c2ccccc2)cc1 | -13.4%
9 | O=C(Nc1cccnc1)c1cc(F)cc(F)c1 | -20%
10 | Cc1[nH]c2ccccc2c1C1=NNC(=Nc2ccc(F)cc2)SC1 | 21.3%
11 | O=C(CCC(=O)c1cccs1)OCC(=O)N1CCN(S(=O)(=O)c2ccccc2)CC1 | -3.05%
12 | CCOC(=O)CCC(NC(=O)c1ccc(NCN2C(=O)CCC2=O)cc1)C(=O)OCC (configuration not stated) | -16.3%
13 | Cc1ccc(S(=O)(=O)NCc2ccc(C(=O)N3CCN(c4ccccn4)CC3)cc2)cc1 | -3.97%
14 | COCCNCCOc1ccccc1-c1ccccc1 | -20.5%
15 | O=C(NCc1ccco1)c1cccc(Nc2nc3ccc(Br)cc3[nH]2)c1 | 16.6%
16 | Nc1cc(N)cc(-c2nc3ccccc3[nH]2)c1 | -11.4%
17 | Cc1ccc(C)c(-c2nc3ccc(N)cc3[nH]2)c1 | 8.01%
18 | O=C(OCC1O[C@@H](OC(=O)c2cc(O)c(O)c(O)c2)[C@@H](OC(=O)c2cc(O)c(O)c(O)c2)[C@@H](OC(=O)c2cc(O)c(O)c(O)c2)[C@@H]1OC(=O)c1cc(O)c(O)c(O)c1)c1cc(O)c(O)c(O)c1 (some centres not stated) | 26.4%
19 | Cc1nn(C)c(C)c1S(=O)(=O)N1CCC(C(=O)NC2CCCCC2)CC1 | -28.4%

Row | SMILES | inhibition
20 | Oc1[nH]c(=S)sc1/C=C1\C(c2ccccc2)=Nc2ccccc21 | 33.3%
21 | C#CCn1c(=NC(=O)c2cc(Cl)sc2Cl)sc2cc(S(N)(=O)=O)ccc21 | -40%
22 | O=C(O)C1(P(=O)(c2ccccc2)c2ccccc2)CCC1 | -25.4%
23 | Cc1cc(C)c2c(=O)[nH]c(SCC(=O)Nc3ccc(N(C)C)cc3)nc2n1 | 35.6%
24 | CC(C)c1ccc(O)c(NC(=O)c2cncc(Br)c2)c1 | -9.36%
25 | Cc1cc2nn(-c3ccccc3)nc2cc1NC(=O)c1cccs1 | -31.8%
26 | Cc1ccc(/C=C2\SC(=S)N(Cc3ccccc3)C2=O)o1 | -4.72%
27 | O=C(Nc1ccsc1C(=O)NC1CCCCC1)c1ccccc1 | -7.17%
28 | CCOC(=O)c1c(NC(=O)COc2ncnc3ccccc23)sc(C)c1CC | -17.2%
29 | CCOC(=O)CCCc1c[nH]c2ccccc12 | -19.1%
30 | O=C(c1ccccc1)c1coc2ccc(O)c(Cl)c12 | -8.89%
31 | CCCCN(C)C(=O)c1cn(C)c2ccc(S(=O)(=O)N(C)C)cc2c1=O | -20.2%
32 | Cc1nc(CC(=O)c2ccc(O)cc2O)cs1 | -15.4%
33 | COC(=O)c1sccc1NC(=O)c1cccnc1 | -1.61%
34 | O=C(CSc1ccc(Cl)cc1)Nc1ccccc1N1CCN(C(=O)c2ccc(Cl)cc2)CC1 | 18.5%
35 | COc1ccc(-c2csc(Nc3cccnc3)n2)cc1 | -14.9%
36 | CC(=O)NC12CC3CC(C1)CC(C(=O)OCC(=O)c1ccc4c(c1)OCCO4)(C3)C2 | -11.1%
37 | COc1ccc(CC(=O)n2nc(-c3ccccc3)nc2NCc2ccco2)cc1 | -29.6%
38 | CC(C)(C)c1ccc(C2CC2C(=O)N/N=C\c2cc3ccccc3nc2Cl)cc1 (configuration not stated) | -20.2%

Row | SMILES | inhibition
39 | CCCCn1c(N)nc2ccccc21 | 18.9%
40 | COc1ccc2c(c1)nc(N)n2Cc1ccccc1 | 9.4%
41 | CCCn1c(N)nc2ccccc21 | 11.4%
42 | CSc1nc2ccccc2n1Cc1cccc(F)c1 | -20.3%
43 | CCOC(=O)c1[nH]c2ccccc2c1NC(=O)NC1CCCCC1 | -19.6%
44 | O=C(OCC#CCSc1nnc(-c2cccc3ccccc23)o1)c1ccco1 | -14.9%
45 | Cc1ccc2nc(C(F)OC(F)(F)F)[nH]c2c1 (configuration not stated) | -31.3%
46 | O=C(CC1SC(=NCc2ccccc2)NC1=O)Nc1ccccc1 (configuration not stated) | -28.2%
47 | COc1ccc(NC(=O)c2ccc(OC)cc2)cc1 | 3.62%
48 | COc1ccc(OCCn2cc(/C=N/NC(=O)c3ccncc3)c3ccccc32)cc1 | -12%
49 | CC(=O)n1cc(/C=N/NC(=O)c2sc(C)nc2C)c2ccccc21 | -7.12%
50 | COc1ccc2ccccc2c1/C=N/NC(=O)c1sc(N)c(C#N)c1C | 3.17%
51 | CC(=O)c1c(C)nc(-c2ccc(Cl)cc2)nc1N=CN(C)C | 0.07%
52 | O=C1CN(C(=O)COC(=O)CCC(=O)c2ccc3c(c2)OCCO3)c2ccccc2N1 | -0.13%
53 | Cc1cccc(-n2c(N)cc(=O)[nH]c2=S)c1C | 25.7%
54 | Oc1cccc2ccc[n+](CC(O)Cn3c4ccccc4c4ccccc43)c12 (configuration not stated) | -8.84%
55 | OCCN(CCO)CC(O)Cn1c2ccccc2c2ccccc21 (configuration not stated) | -5.12%
56 | Cc1cc(C)c(C#N)c(SCc2cn3ccccc3n2)n1 | 1.99%
57 | CCCCNC(=O)Oc1cccc(N2CCCC2=O)c1 | 31.2%

— PubChem BioAssay AID2401 (Southern Research Specialized Biocontainment Screening …, 2010)
